# Records with an inconclusive call do not appear. Active and inactive are the calls of the source. How the source made its calls: active means hit-call score of the fitted dose curve at least 0.9, where 1 is the maximum; inconclusive means response in the unintended direction; inactive means score below 0.9.
# Test: ERF_FR_GPCR_rPY2: Eurofins (ERF) G Protein-Coupled Receptor (GPCR) Radioligand Binding LeadHunter Assay for rat P2Y Receptor (Non-Selective) Agonism
# Procedure: ERF_FR_GPCR_rPY2 is a biochemical, single-readout assay that uses extracted gene-proteins in a cell-free assay. Measurements were taken 1 hour after chemical dosing in a 96-well plate. See Non-Selective Rat P2Y GPCR Binding (Agonist Radioligand) Assay, Cerep.ERF_FR_GPCR_rPY2 is an assay component calculated from the ERF_FR_GPCR_rPY2 assay. It is designed to measure radioligand binding using a type of binding reporter as detected by scintillation counting with radiometry technology.Data from the assay component ERF_FR_GPCR_rPY2 was analyzed at the assay endpoint, ERF_FR_GPCR_rPY2, in the positive analysis fitting direction relative to DMSO as the negative control and baseline of activity. Using a type of binding reporter, gain-of-signal activity can be used to understand changes in binding as they relate to gene P2RY1. To generalize the intended target to other relatable targets, this assay endpoint is annotated to the gpcr intended target family, where the subfamily is P2Y.
# Rat cells are incubated for 60 minutes at room temprature with [35S]dATPalpha S (10 nM) ligand and Datpalphas as control inhibitor. Test Sample Requirements: Minimum for 1) Screen: 60 ul of 10 mM stock -OR- 1 mg (pre-weighed) for 10 uM final testing. 2) Dose Response: 90 ul of 10 mM stock -OR- 1 mg (pre-weighed) for a top concentration at 10 uM.
row,SMILES,AC50
1,O=C(/C=C/c1ccc(O)cc1)CC(=O)/C=C/c1ccc(O)cc1,937 nM (active)

# From PubChem BioAssay AID2284171 (EPA ToxCast)
